Each structure is given as a SMILES string. Where “and” joins values, the source holds several entries; their conditions need not be identical. Equal values may be shown once.

The results in this text go back to ChEMBL document CHEMBL3433997, “St. Jude Leishmania screening dataset” (2016).

Holding throughout (assay type): functional
The target of experiment [1] is Solute carrier family 2, facilitated glucose transporter member 1 (Homo sapiens) (UniProt P11166). In words: ST_JUDE_LEISH: Cytotoxicity at 2uM final concentration against transgenic Leishmania Mexicana promastigotes LmGLUT1 that are glucose transport deficient and complemented with the human glucose transporter GLUT1. Activity is measured by DNA content using SYBR green in vitro.
Solute carrier family 2, facilitated glucose transporter member 1 (Homo sapiens), sequence (P11166 whole entry): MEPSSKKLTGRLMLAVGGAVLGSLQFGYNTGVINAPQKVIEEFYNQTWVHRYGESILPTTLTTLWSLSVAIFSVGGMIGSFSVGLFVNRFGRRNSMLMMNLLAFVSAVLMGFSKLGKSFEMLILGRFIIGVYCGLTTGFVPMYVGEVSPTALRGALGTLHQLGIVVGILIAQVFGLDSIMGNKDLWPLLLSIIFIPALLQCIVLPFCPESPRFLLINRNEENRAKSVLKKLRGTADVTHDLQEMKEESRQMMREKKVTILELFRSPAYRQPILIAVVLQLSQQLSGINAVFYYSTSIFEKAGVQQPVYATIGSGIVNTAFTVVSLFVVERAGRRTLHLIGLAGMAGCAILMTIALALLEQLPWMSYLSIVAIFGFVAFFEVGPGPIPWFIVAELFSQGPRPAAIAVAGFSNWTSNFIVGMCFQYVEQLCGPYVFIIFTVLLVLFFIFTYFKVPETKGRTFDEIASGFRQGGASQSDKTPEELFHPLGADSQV

Experiment [2] deals with Hexose transporter 1 (Plasmodium falciparum) (UniProt O97467). In words: ST_JUDE_LEISH: Cytotoxicity at 2uM final concentration against transgenic Leishmania Mexicana promastigotes LmPfHT that are glucose transport deficient and complemented with the Plasmodium falciparum hexose transporter. Activity is measured by DNA content using SYBR green in vitro.
The target of experiment [3] is Glucose transporter (Leishmania mexicana) (UniProt O61059). In words: ST_JUDE_LEISH: Cytotoxicity at 2uM final concentration against transgenic Leishmania Mexicana promastigotes LmGT2 that are glucose transport deficient and complemented with the L. Mexicana glucose transporter 2. Activity is measured by DNA content using SYBR green in vitro.

Consider `O=C(/C=C/c1cc(F)cc(C(F)(F)F)c1)N1CCC(CN2CCC(c3c[nH]c4ccccc34)CC2)CC1`, for which the inhibition – broadly, the change of the read-out against control, counted positive when it falls – was 0.47% in experiment [1], 1.39% in experiment [2] and 2.96% in experiment [3].
For `O=C(Nc1ccc(Oc2ccccc2)cc1)N1CCC(CN2CCC(c3c[nH]c4ccccc34)CC2)CC1`, in that order: 1.64%, 2.58% and -1.12%.
In the case of `O=C(CC1CCCC1)N(CC1CCN(Cc2ccc(C(F)(F)F)cc2)CC1)c1ccc(N2CCOCC2)c(F)c1`, the values for the inhibition in experiment [1], in experiment [2] and in experiment [3] were 13.5%, 10.9% and 14%, respectively.
Consider `O=C(C=Cc1ccccc1C(F)(F)F)NC1CCC(CN2CCC(c3c[nH]c4ccccc34)CC2)CC1` (configuration not stated), for which the inhibition was 8.82% and 9.04% in experiment [1]; 5.1% and 5.78% in experiment [2]; 5.23% and 4.7% in experiment [3].
Consider `O=C(NC1CCC(CN2CCC(c3c[nH]c4ccccc34)CC2)CC1)c1cn(Cc2ccccc2)c2ccccc12` (configuration not stated), for which the inhibition in experiment [1] is 0.71%; in experiment [2], 1.32%; in experiment [3], -1.09%.
The corresponding values for `CC(Cc1ccc(SCCSc2ccccc2)cc1)NCC(O)c1cccc(Cl)c1` (configuration not stated) are 0.69%, -0.5% and 1.16%.
For `O=C(Cc1cc(=O)oc2cc(O)ccc12)N1CCC(CN2CCC(c3c[nH]c4ccccc34)CC2)CC1`, in that order: 4.12%, 5.46% and 5%.
The corresponding values for `CCN1CCC2(c3cccc(OC)c3)Cc3nc4ccccc4c(-c4ccccc4)c3CC2C1` (configuration not stated) are 3.21%, 1.3% and 2.12%.
With `COc1cc(NCCCNC(=O)c2cn(Cc3ccccc3)c3ccccc23)nc2ccccc12`, the inhibition in experiment [1] was -0.26%; in experiment [2], -0.48%; in experiment [3], -1.02%.
For `Cc1cc(C2CCCCN2C)ccc1-c1ccc(C(=O)N2CCc3cc4c(cc32)C2(CCN(C)CC2)CO4)cc1` (configuration not stated), in that order: 3.41%, 0.31% and 1.11%.
The corresponding values for `C=C[C@H]1CN2CC[C@H]1C[C@H]2[C@H](O)c1cc(/C=C/c2ccc(F)cc2)nc2ccc(OC)cc12` are 2.95%, 0.72% and 2.4%.
For `O=C(NC1CCC(CN2CCC(c3c[nH]c4ccccc34)CC2)CC1)[C@H]1Cc2ccccc2CN1` (some centres not stated), in that order: 1.47%, 2.41% and 4.44%.
Consider `COc1cccc(C2(C)CCN(CCCCNC(=O)c3ccc(NC(=O)c4ccc(Cl)cc4)cc3)CC2)c1`, for which the results for the inhibition in experiment [1], in experiment [2] and in experiment [3] were -1.81%, -1.78% and -3.4%, respectively.
For `CC[C@H]1CN2CCc3cc(OC)c(OC)cc3[C@@H]2C[C@@H]1C[C@H]1NCCc2c1cc(OC)c(O)c2Cl`, in that order: 94.8%, 98.3% and 89.3%.
For `O=C(/C=C/c1ccc(Cl)c(Cl)c1)N1CCC(CN2CCC(c3cn(CC(=O)N4CCCCC4)c4ccccc34)CC2)CC1`, in that order: 2.63%, 2.05% and -2.07%.
Take `CCCCCc1cc(O)c2c(c1)OC(C)(C)CC2C1=CCN(Cc2ccccc2)CC1` (configuration not stated): the inhibition in experiment [1] came to 2.07%; in experiment [2], 2.23%; in experiment [3], 2.74%.
Turning to `CC[C@H]1CN2CC[C@@H]1C[C@H]2[C@H](O)c1cc(N2CCC(O)CC2)nc2ccc(OC)cc12`, the figures for the inhibition in experiment [1], in experiment [2] and in experiment [3] were -1.16%, -0.97% and -0.9%, respectively.
Regarding `COc1cccc(C(=O)C2CC2CN2CC=C(c3c[nH]c4cccc(Br)c34)CC2)c1` (configuration not stated), the inhibition was 1.59% in experiment [1], 1.08% in experiment [2] and -0.34% in experiment [3].
In the case of `O=C(/C=C/c1cc(C(F)(F)F)ccc1F)NC1CCC(CN2CCC(c3c[nH]c4ccccc34)CC2)CC1` (configuration not stated), the figures for the inhibition in experiment [1], in experiment [2] and in experiment [3] were 6.52%, 5.67% and 6.74%, respectively.
For `CN1C(=O)OC[C@@H]1Cc1ccc2[nH]cc(C3=CCN(Cc4ccccc4)CC3)c2c1`, in that order: 2.44%, 7.87% and -0.74%.
For the molecule `C/C=C1\CN2CC[C@H]1C[C@@H]2[C@@H](O)c1ccnc2ccc(O)cc12`, the inhibition in experiment [1] is 2.02%; in experiment [2] it was 1.55%; in experiment [3], 2.5%.
The corresponding values for `CC[C@H]1CN2CC[C@@H]1C[C@H]2[C@H](O)c1cc(N2CCOCC2)nc2ccc(OC)cc12` are -1.11%, -1.44% and -2.42%.
The corresponding values for `Cc1[nH]c2cc(Cl)ccc2c1C1=CCN(CCN2CCOc3c(Br)cccc3C2=O)CC1` are 5.36%, 5.27% and 6.71%.
The corresponding values for `CCC1(C)N=C(N)N=C(N)N1c1ccc(Cl)cc1` (configuration not stated) are 3.87%, -0.9% and 2.79%.
Take `Cc1ccccc1C1=CCN(CCCN2c3ccccc3Sc3ccc(Cl)cc32)CC1`: the results for the inhibition in experiment [1], in experiment [2] and in experiment [3] were 6.62%, 5.58% and 1.49%, respectively.
For `COc1cc2nc(N(C)C3CCN(Cc4ccccc4)CC3)nc(N)c2cc1OC`, in that order: 69.8%, 46.7% and 25%.
For the molecule `Cc1[nH]c2ccc(O)cc2c1C1CCN(CC2CCN(C(=O)/C=C/c3ccc(Cl)c(Cl)c3)CC2)CC1`, the inhibition was 0.92% in experiment [1], 0.19% in experiment [2] and -0.96% in experiment [3].
For `O=C(Nc1ccccc1C(F)(F)F)NC1CCC(CN2CCC(c3c[nH]c4ccccc34)CC2)CC1` (configuration not stated), the inhibition is 7.14% and 3.61% in experiment [1]; 4.94% and 7.06% in experiment [2]; 2.99% and -1.24% in experiment [3].
Turning to `CNCCCCCCc1ccc(CC(C)NCC(O)c2cccc(Cl)c2)cc1` (configuration not stated), the results for the inhibition in experiment [1], in experiment [2] and in experiment [3] were 6.3%, 2.29% and 0.1%, respectively.
For the molecule `N#Cc1c(Cl)cccc1Oc1ccc(S(=O)(=O)NC2CCC(CN3CCC(c4c[nH]c5ccccc45)CC3)CC2)cc1` (configuration not stated), the inhibition in experiment [1] was 0.9% and 1.4%; in experiment [2], 1.87% and 1.07%; in experiment [3], 0.19% and -0.57%.
As to `COc1ccc2[nH]cc(C3=CCN(CC4CC4C(=O)c4ccccc4)CC3)c2n1` (configuration not stated), the inhibition in experiment [1] is 12.6%; in experiment [2], 14.6%; in experiment [3], 11.3%.
For `CCCCCC(C)C(C)c1cc(O)c2c(c1)OC(C)(C)c1cnccc1-2` (configuration not stated), in that order: -1.41%, 0.7% and -1.32%.
The corresponding values for `COc1ccc2nc(-c3ccc(F)cc3)cc([C@@H](O)[C@@H]3C[C@@H]4CCN3CC4C=NO)c2c1` (some centres not stated) are 4.55%, 4.75% and 3.7%.
For `CCN1CCC(N2CCC(n3c(C)nc4cc(C(F)(F)F)ccc43)CC2)CC1`, the inhibition in experiment [1] was found to be 3.01%; in experiment [2] it was 3.12%; in experiment [3], 4.4%.
